# Results published in PubChem BioAssay (NCI).
# Compounds without any hit were thinned out: in the full panel of roughly 83,000, 20% have a hit.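 Each cell line was grown in a 96-well plate and treated with one concentration of compound for 48 hours. Values below 10 were considered active.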 Values without a mark were called inactive. Activity calls are given as the source filed them.
# System: SK-MEL-28 melanoma
# Experiment: NCI-60 one-dose screen, 48 h (100 = growth as untreated, 0 = no growth, -100 = all killed)
# Details: 10 µM unless noted
# Method: Growth inhibition of the SK-MEL-28 human tumor cell line is measured as a screen for anti-cancer activity. Cells are grown in 96 well plates and exposed to the test compound for 48 hours. Compounds are tested at a single concentration, which is 10^-5 M for most compounds. The reported endpoint is percent growth (GI% or GIPRCNT), where numbers from 0 - 100% represent growth inhibition, and numbers from -100% - 0 represent cell death. For example, a value of 40 represents 60% growth inhibition. A value of 0 means no net growth occurred over the course of the experiment. A value of -40 indicates 40% of cells at the beginning of the experiment died by the end of the experiment. A value of -100 means all cells are dead at the end of the experiment.
# NCI-60 Human Tumor Cell Lines Screen was performed using the standard one-dose NCI protocol, which is described in more detail at https://dtp.cancer.gov/discovery_development/nci-60/default.htm.
# Compounds with GIPRCNT values below 10 were considered active. Activity score was based on GIPRCNT using the following formula: […]
# Score is 0 for GIPRCNT values of 100 or above, 50 for GIPRCNT values of 0, and 100 for GIPRCNT values of -100.
row,SMILES,growth
1,COc1cc(OCc2cccc(-c3ccc(C(O)c4nccs4)cc3)c2C)cc(OC)c1C=O (stereo not given),57.3%
2,COc1ccc(NS(=O)(=O)c2ccc(-c3cnc(C4CC4)o3)cc2)cc1,66.3%
3,Cn1c2ccc(Cl)cc2c2nn(C(=O)c3ccccc3)c(=O)nc21,125%
4,COc1cc(-c2nc(Nc3nc4ccccc4[nH]3)nc(N)c2C#N)cc(OC)c1OC,72%
5,Cc1nc2cc(Nc3nc(N4CCCCC4)nc(N4CCOCC4)n3)ccc2n1Cc1ccccc1,46.6%
6,COc1ccc(/C=C2\Oc3cc(C)c(Cl)cc3C2=O)cc1OC,114%
7,Cc1nn2c(-c3nc4ccc(Cl)cc4[nH]3)c(-c3ccc(F)cc3)nc2s1,93.8%
8,COc1ncnc2c1ncn2C/C(Br)=C(\Br)CCl,77.4%
9,CCCC1=NNC(=O)C1,104%
10,CCC(C)[C@H]1O[C@]2(CC[C@@H]1C)C[C@@H]1C[C@@H](C/C=C(\C)[C@@H](OC3C[C@H](OC)C(O[C@H]4C[C@H](OC)[C@@H](O)[C@H](C)O4)[C@H](C)O3)[C@@H](C)/C=C/C=C3\CO[C@@H]4[C@H](O)C(C)=C[C@@H](C(=O)O1)[C@]34O)O2 (stereo not given in full),-16.6% (active)
11,CC1(C)N=C(N)N=C(N)N1c1cccc(OCCOc2cccc([N+](=O)[O-])c2)c1,56%
12,COc1ccc(-c2c3c(N)c4c(nc3nc3c2c(C)nn3-c2ccccc2)CCCC4)cc1,96.9%
13,CN1CCc2cccc3c2C1Cc1ccc(O)c(O)c1-3 (stereo not given),115%
14,N#C/C(=C\c1ccc[nH]1)c1cc2ccccc2[nH]1,98.5%
15,Cc1cccc2c(=O)c3c(sc12)c(NCCNCCO)nc1ccccc13,-67.4% (active)
16,O=C(N/N=C/c1ccc2c(c1)OCO2)c1cnn2c1NC(c1ccccc1)C2 (stereo not given),71.8%
17,COc1c(O)c2c3c(c1OC)-c1ccccc1CC3N(S(=O)(=O)c1ccc(C)cc1)CC2 (stereo not given),53.2%
18,COc1cccc(-c2ccc3c(c2)C2CCN(Cc4ccccc4)C3C2)c1 (stereo not given),85.7%
19,O=C(Nc1ccc(Cl)c(Cl)c1)OCn1ncc2ccc([N+](=O)[O-])cc21,108%
20,Cc1ccc(C2SCC(=O)N2NC(=O)c2[nH]c3ccc(F)cc3c2-c2ccccc2)cc1 (stereo not given),97.5%

row,SMILES,growth
1,CCCCc1ccc(NC(=O)C(F)(F)F)cc1,112%
2,COc1cc2oc(-c3ccc(O)cc3)cc(=O)c2c(O)c1I,108%
3,O=C1/C(=C/c2ccc(Cl)cc2)CN(Cc2cn(CCCNc3ccnc4cc(Cl)ccc34)nn2)C/C1=C\c1ccc(Cl)cc1,-82.6% (active)
4,NC(=O)c1cc(I)ccc1NC(=O)COc1ccccc1,57.7%
5,O=C(Nc1nc2ccccc2[nH]1)C(=O)Nc1nc2ccccc2[nH]1,107%
6,CC[Si](CC)(CC)OC1[C@@H](O[Si](CC)(CC)CC)[C@@H](CNC(=O)NC)O[C@H]1n1cnc2c(NC(=O)Nc3ccccc3)ncnc21 (stereo not given in full),104%
7,CCCCC/C=C\C/C=C/CCCCCCCCNC(=O)Nc1ccc([N+](=O)[O-])cc1,106%
8,COC(=O)/C=C1/CCC2C3CCC4=CC(=O)C(Br)CC4(C)C3C(=O)CC12C (stereo not given),94.5%
9,COc1cccc(OC(=O)c2ccccc2)c1OC(=O)c1ccccc1,84.7%
10,CSC1=CC(=O)c2ccccc2C1=O,113%
11,O=C(c1ccc2ncc(-c3nc(NC4CC4)ncc3F)n2c1)N1CCOCC1,45.4%
12,COc1ccc(Sc2ccc3[nH]c(=O)nc(N)c3c2)cc1,104%
13,CCC12CCC3c4ccc(O)cc4CCC3C1CC(O)C2O (stereo not given),67.2%
14,CN(C)c1ccc(/C=C(\C#N)c2cc3ccccc3n2C)cc1,67.2%
15,Cc1ccc(S(=O)(=O)N2CCc3ccc(O)c4c3C2Cc2ccc3c(c2-4)OCO3)cc1 (stereo not given),44.4%
16,O=[N+]([O-])c1ccc(C=C2C(Cl)=C(Cl)C(Cl)=C2Cl)cc1,107%
17,N#Cc1ccc(C(F)(F)F)nc1N1CCC(C(=O)Nc2ccc(Cl)cc2)CC1,87.2%
18,COc1nc2c(cc1S(=O)(=O)c1ccccc1)CCc1c-2cnn1-c1ccccc1,82.9%
19,Cc1nc2cc(Nc3nc(Nc4ccc(F)cc4)nc(N4CCCC4)n3)ccc2n1Cc1ccccc1,-10.6% (active)
20,CN1CCN(c2ccc3nc(-c4ccc5nc(-c6ccc(C(F)(F)F)cc6)[nH]c5c4)[nH]c3c2)CC1,63.2%
